Compound activity from PubChem BioAssay.
Sampled rows, rich in hits. Any-hit rate of the full collection: about 7.4%.
D1 allo mod: D1 dopamine receptor (human) allosteric modulation. P21728. HEK293 D1, CRE-luciferase, dopamine EC30 potentiation; actives deviate in either direction. B-score at 10 µM. 58,000 compounds, 5.9% hits;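 active means luminescence count or its row- and column-corrected plate score outside the 99.7% band of the plate's sample wells, on either side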
Target sequence (P21728 whole entry, looked up): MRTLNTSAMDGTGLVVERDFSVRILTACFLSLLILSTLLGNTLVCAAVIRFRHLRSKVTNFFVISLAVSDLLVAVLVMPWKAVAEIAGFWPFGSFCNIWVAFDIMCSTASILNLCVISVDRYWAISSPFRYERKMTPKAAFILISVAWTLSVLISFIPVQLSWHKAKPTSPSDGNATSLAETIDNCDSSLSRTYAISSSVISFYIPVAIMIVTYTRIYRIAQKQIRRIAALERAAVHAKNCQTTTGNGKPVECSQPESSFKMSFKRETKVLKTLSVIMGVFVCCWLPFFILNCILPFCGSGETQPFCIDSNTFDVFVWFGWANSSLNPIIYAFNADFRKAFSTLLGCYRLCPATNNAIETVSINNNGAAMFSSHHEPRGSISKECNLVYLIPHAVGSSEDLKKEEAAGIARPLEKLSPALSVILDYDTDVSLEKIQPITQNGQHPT
FXIa mix inh: inhibitors of human coagulation factor XIa, pooled mixtures; P03951; purified FXIa, fluorogenic substrate; inhibition, % at 5 µM; 62,000 compounds, 0.19% hits;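 further: each value is inhibition by a whole ten-compound pool holding the compound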
M1 antagonist: M1 muscarinic receptor (rat) antagonism. 64,000 compounds, 3.4% hits. B-score at 10 µM. CHO-M1 cells, Fluo-4 calcium, ACh EC80 antagonist mode; active compounds read low. P08482;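 active means calcium fluorescence response, raw or row-and-column corrected B-score, differing from the plate sample mean either way at a set confidence level, mostly lower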
FXIIa inh mix: factor XIIa (human) inhibition, mixture screen; 62,000 compounds, 0.2% hits; P00748; purified FXIIa, fluorogenic substrate, pooled mixtures; inhibition, % at 5 µM; AID 684
DAT uptake mod: modulates human dopamine transporter uptake under cocaine; LLC-PK1 hDAT cells, [14C]-dopamine uptake with cocaine IC80; actives deviate in either direction; B-score at 10 µM; 110,000 compounds, 1.3% hits;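 active means Z score or B-score, a plate-position-corrected score, falls beyond the plate's 99.7% confidence bounds, in either direction; inactive means both scores lie inside the 99.7% bounds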
M1 agonist: agonists of M1 muscarinic receptor; CHO-M1 cells, Fluo-4 calcium fluorescence, agonist mode; active compounds read high; B-score at 10 µM; 64,000 compounds, 3% hits;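 active means fluorescence rise, raw or as B-score row- and column-corrected plate score, outside the 99.7% band of its plate's samples, either direction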
Of the large screens only hits and unclear results are named; the others gave an inactive call. Unless noted, no stated cut-off is given here; in the data, active means inhibition above about 20% (passing the limit was not always enough); inactive means the rest.

CSCC[C@H](NC(=O)OC(C)(C)C)c1nnc(SCC=C(C)C)o1	none
COc1ccc(OC)c(CNC(=O)CCN2C(=O)COc3ccccc32)c1	DAT uptake mod 1.6
O=C(Nc1nc2c(s1)CCCC2)C1COc2ccccc2O1 (stereo not given)	D1 allo mod -6.9
Clc1c(CSc2nc3ccccc3o2)nc2sccn12	none
CCN(CCNC(=O)C1CCN(S(=O)(=O)c2cccc3nsnc23)CC1)c1ccccc1	D1 allo mod -2.9
Cc1ccc2c(CC(=O)OCc3nc(N)nc(Nc4ccccc4C)n3)coc2c1	none
CNC(=O)c1[nH]cnc1C(=O)N[C@@H](C)C(=O)OCc1ccccc1	DAT uptake mod 2.4 (no result: D1 allo mod, FXIa mix inh, M1 antagonist, FXIIa inh mix, M1 agonist)
Cc1cc(C(C)(C)C)cc(S(=O)(=O)NCC(=O)O)c1C	none
CNC[C@H](O)c1ccc(O)c(O)c1	none (no result: D1 allo mod, FXIa mix inh, M1 antagonist, FXIIa inh mix, M1 agonist)
COc1cccc(Nc2nc(-c3sc(NC(=O)c4ccco4)nc3C)cs2)c1	none (no result: D1 allo mod, FXIa mix inh, M1 antagonist, FXIIa inh mix, M1 agonist)
CCOC(=O)Cc1csc(NC(=O)COc2ccccc2OC)n1	none
COc1ccc(Cn2c(C)nc3c(c2=O)c2nc4ccccc4nc2n3Cc2ccco2)cc1	D1 allo mod 7.6 (no result: DAT uptake mod)
C=CCn1c(=N)n(CC(O)COc2ccccc2OC)c2ccccc21 (stereo not given)	D1 allo mod -5.4
Cc1ccc(Cn2nnc3c(=O)[nH]c(C4CCCN(C(=O)Nc5ccc(F)cc5F)C4)nc32)cc1 (stereo not given)	DAT uptake mod 3.2 (no result: D1 allo mod, FXIa mix inh, M1 antagonist, FXIIa inh mix, M1 agonist)
COc1ccc2nc(NCc3ccccc3)[nH]c2c1	D1 allo mod -4.1
CC1(C)NC(C)(C)c2nonc2/C1=N\O	DAT uptake mod 2.8 (no result: M1 antagonist, M1 agonist)
COc1cccc(CNn2cnnc2)c1OCc1ccccc1F	none
COC(=O)c1oc2ccc(Br)cc2c1NC(=O)CCN1CCOCC1	none
Cc1nn(CCC#N)c(NC(=O)c2ccc(Cl)cc2)c1P(=O)(Nc1ccc([N+](=O)[O-])cc1)N1CCOCC1 (stereo not given)	DAT uptake mod -5.6 (no result: D1 allo mod, FXIa mix inh, M1 antagonist, FXIIa inh mix, M1 agonist)
CC1(c2nnc(-c3ccc(F)cc3)o2)CC(c2ccc([N+](=O)[O-])cc2)=NO1 (stereo not given)	none (no result: D1 allo mod, FXIa mix inh, M1 antagonist, FXIIa inh mix, M1 agonist)
COC(=O)Cc1c(C)c2c(OCc3nn[nH]n3)cc(C)cc2oc1=O	FXIIa inh mix 24
CC(NC(=O)c1ccccc1NC(=O)c1ccco1)c1ccccc1 (stereo not given)	FXIa mix inh 24
CCCC1(C(=O)O)NC(c2ccccc2O)C2C(=O)N(Cc3ccccc3)C(=O)C21 (stereo not given)	none (no result: D1 allo mod)
CCc1ccc(NC(=O)CSc2nnc(Cn3c(=O)sc4ccccc43)n2C)cc1	none (no result: D1 allo mod)
CCOC(=O)c1[nH]c2ccccc2c1NC(=O)Nc1ccc(OC)cc1	none (no result: D1 allo mod, FXIa mix inh, M1 antagonist, FXIIa inh mix, M1 agonist)
O=C(OC(C(=O)NCc1cccs1)c1ccc(F)cc1)c1ccco1 (stereo not given)	none (no result: DAT uptake mod)
O=C(CC1Nc2ccccc2NC1=O)NCc1cccnc1 (stereo not given)	M1 antagonist 1.4 (no result: DAT uptake mod)
CCOC(=O)Cc1csc(NS(=O)(=O)Cc2ccccc2)n1	M1 antagonist 2.6
c1ccc(-n2ncc3c(N4CCCCC4)ncnc32)cc1	D1 allo mod -6.9
COc1ccc(OCc2ccc(C(=O)N3CCOCC3)cc2)cc1	none (no result: D1 allo mod, FXIa mix inh, M1 antagonist, FXIIa inh mix, M1 agonist)
COc1ccc(-c2cc3ccccc3oc2=O)cc1NC(=S)NC(=O)c1ccc2c(c1)OCCO2	none (no result: D1 allo mod, FXIa mix inh, M1 antagonist, FXIIa inh mix, M1 agonist)
COc1ccc(N2CCN(C(=S)Nc3cccc(C)c3C)CC2)cc1	none (no result: D1 allo mod, FXIa mix inh, M1 antagonist, FXIIa inh mix, M1 agonist)
Cc1cccc(S(=O)(=O)c2c(N)n(/N=C/c3cccnc3)c3nc4ccccc4nc23)c1	DAT uptake mod 3.2
CSCCC1(C(=O)O)NC(c2ccccc2O)C2C(=O)N(C(C)C)C(=O)C21 (stereo not given)	DAT uptake mod -2.6 (no result: D1 allo mod)
CC(=O)c1ccc(NC(=O)c2ccn[nH]2)cc1	D1 allo mod -2.2
O=C1C2ON(c3ccccc3)C(c3ccncc3)C2C(=O)N1c1ccccc1 (stereo not given)	none (no result: D1 allo mod, FXIa mix inh, FXIIa inh mix)
Cn1nc(CC(=O)Nc2ccc(N3CCN(C(=O)OC(C)(C)C)CC3)cc2)c2ccccc2c1=O	none (no result: DAT uptake mod)
COc1cc(C2c3c(oc4c(C)cc(C)cc4c3=O)C(=O)N2Cc2cccnc2)cc(OC)c1OC (stereo not given)	none (no result: DAT uptake mod)
O=C(NC1=NCCS1)C1COc2ccccc2O1 (stereo not given)	D1 allo mod -5.4
CCOc1ccc(OCc2cccc(C(=O)N3CCOCC3)c2)cc1	D1 allo mod -6.7 (no result: DAT uptake mod)
COc1ccc(C2C(C(=O)OCC(=O)Nc3ccc(C)cc3)CCC(=O)N2c2ccc(OC)cc2)cc1 (stereo not given)	none (no result: D1 allo mod, FXIa mix inh, M1 antagonist, FXIIa inh mix, M1 agonist)
Cc1ccc(-c2c(C#N)c(N)nc3c2CCCC3)s1	none (no result: D1 allo mod, FXIa mix inh, M1 antagonist, FXIIa inh mix, M1 agonist)
CCCCOC(=O)n1c(SCC(=O)N(CC)CC)nc2ccccc21	DAT uptake mod 3.9
